From PubChem
An excerpt weighted towards active compounds, which were near 27% of everything screened.
CYP2C9 activ: human CYP2C9 activators, primary screen, biochemical, luminescence. Cytochrome P450 2C9 (Homo sapiens), P11712. activation factor at 5 µM. actives 1.4% (n = 96,000). recombinant CYP2C9, luciferin-H conversion; active compounds read high; factor 1 = untreated enzyme, 0 = blocked;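 active means activation factor of 2 or more for CYP2C9 at a 5 µM dose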;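 further: 0 = sulfaphenazole-blocked wells and 1 = vehicle-only wells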
CYP2C19 activ: human CYP2C19 activators, primary screen, biochemical, luminescence; recombinant CYP2C19, luciferin-H EGE luminescence; active compounds read high; 0 = fully inhibited enzyme, 1 = untreated enzyme; 96,000 tested, under 10 active; AID 1025, 2008; activation factor at 5 µM; Cytochrome P450 2C19 (Homo sapiens), P33261;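 active means activation factor of at least 2 at 5 µM in the primary screen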;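 further: 0 = wells with 2.5 mM tranylcypromine and 1 = vehicle-only wells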
Target sequence (P33261 whole entry, looked up): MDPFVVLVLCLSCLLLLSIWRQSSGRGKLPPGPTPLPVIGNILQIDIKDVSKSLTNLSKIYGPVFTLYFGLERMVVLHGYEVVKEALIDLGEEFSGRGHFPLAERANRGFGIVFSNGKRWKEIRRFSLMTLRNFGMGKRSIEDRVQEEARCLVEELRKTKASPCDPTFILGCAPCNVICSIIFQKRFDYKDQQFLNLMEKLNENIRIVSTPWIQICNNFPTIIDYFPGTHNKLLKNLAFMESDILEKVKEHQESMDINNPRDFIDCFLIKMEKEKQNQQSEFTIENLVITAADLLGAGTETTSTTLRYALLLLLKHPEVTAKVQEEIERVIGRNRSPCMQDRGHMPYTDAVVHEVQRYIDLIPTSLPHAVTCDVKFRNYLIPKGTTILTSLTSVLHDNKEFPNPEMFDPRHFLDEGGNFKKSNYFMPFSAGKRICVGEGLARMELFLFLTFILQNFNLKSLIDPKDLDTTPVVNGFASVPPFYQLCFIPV
CYP2C9 inh: blockers of cytochrome P450 2C9 activity – biochemical, luminescence, ADME assay, primary screen | inhibition, % at 5 µM | actives 20% (n = 96,000) | CYP2C9 Supersomes, luciferin-H conversion;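 active means blocking of liver enzyme CYP2C9 beyond about 50% at 5 µM, limit read from the data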
EphB4 ephrin blk: EphB4-ephrin-B2 interaction antagonists, primary screen, biochemical, TNYL-RAW peptide probe, fluorescence polarization; Ephrin type-B receptor 4 (Homo sapiens), P54760; EphB4 LBD / TNYL-RAW-Alexa532 peptide; inhibition, % at 7 µM; actives 0.15% (n = 97,000);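 active means inhibition above the screen-wide mean inhibition plus 3 SD, cut at about 15% in these data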;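 further: 0% = DMSO wells and 100% = excess unlabeled TNYL-RAW peptide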
CYP2C19 inhib: blockers of cytochrome P450 2C19 activity – biochemical, luminescence, ADME assay, primary screen; P33261; CYP2C19 Supersomes, luciferin-H EGE luminescence, 30 min; inhibition, % at 5 µM; actives 21% (n = 96,000);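 active means CYP2C19 inhibition above a set limit at 5 µM in the primary screen, cut at about 50% in these data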;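 further: plate controls were negative control wells for no effect and 2.5 mM tranylcypromine positive control for full effect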
* hit, by the source's call; · = no result given.

SMILES	CYP2C9 activ	CYP2C19 activ	CYP2C9 inh	EphB4 ephrin blk	CYP2C19 inhib
O=C(OCCCc1ccncc1)c1ccc(S(=O)(=O)N2CCOCC2)cc1	0	0	97.2*	-0.2	95.5*
CC1Cc2ccccc2N1C(=O)CN1CCC(n2nnc3cc(C(F)(F)F)ccc32)CC1 (stereo not given)	0.6	0.5	44.5	1.9	50.5*
Cc1cc(CNC(=O)Cc2c(F)cccc2Cl)nn1C	1	0.9	-4.7	-4.6	8.1
O=C(c1cccc(F)c1)N1CCN(S(=O)(=O)c2ccccc2)CC1	1	0.2	-1.2	7.7	75.5*
C=CCn1c(CCNC(=O)c2ccccc2F)nnc1SCC(=O)Nc1nc(C)cs1	0.5	0.7	50.5*	-0.6	30.9
O=C1NCCCC2c3cc(O)c4ccccc4c3OC12N1CCCCC1 (stereo not given)	0.9	0.6	11.7	-0.3	42.3
COc1ccc(-n2nnnc2SCC(N)=O)cc1	1.1	1.1	-14.8	3.3	-11.1
C=CCN=C(NC#N)SCC(=O)c1cccc(OC)c1	1.3	0.1	-25.8	4.6	94.9*
NS(=O)(=O)c1ccc(CCNC(=O)C2CCCCN2S(=O)(=O)c2ccccc2)cc1 (stereo not given)	0.3	0.9	66.1*	0.3	12.6
O=c1[nH]c(CSc2nc3ccccc3o2)nc2c1cnn2-c1ccccc1	0.3	0.2	67.8*	·	78.4*
COc1ccc(/C=N\NC(=O)/C(=C\Nc2nccc(C)n2)NC(=O)c2ccccc2)cc1	0.2	0.7	76.3*	2.9	31.7
CCNC(=O)CN(CCc1ccccc1)S(C)(=O)=O	0.8	0.3	18.4	12.0	71.7*
Cc1cc(C)nc(-n2nc(C)cc2NC(=O)CN2CCC(C)CC2)n1	0.7	1	30.7	3.5	3.4
Cn1c(=O)n(CCN2CCOCC2)c(=O)c2c1nc1n2CCCN1c1ccccc1	0.8	0.9	23.6	·	11.4
COc1ccc(NC(=O)CC2CCCCC2)cc1OC	0.8	0.1	23.4	-6.7	93.6*
O=C(OCN1C(=O)c2ccccc2C1=O)c1cccs1	1.2	0.9	-21.7	6.6	14.0
O=C(CC(c1ccccc1)c1ccccc1)Nc1ncn[nH]1	0.2	0.5	83.2*	-8.2	50.3*
CCC(=O)c1ccc(OCc2ccc(C(=O)OC)cc2)c(OC)c1	1.1	1.1	-7.2	0.0	-10.5
Cc1ccc2cc(CN(CCO)Cc3nnnn3Cc3ccc(F)cc3)c(=O)[nH]c2c1	0.6	0.7	41.5	-1.3	31.6
Cc1ccc(Nc2nc(N)nc(CN3CCN(Cc4ccc5c(c4)OCO5)CC3)n2)cc1	0.6	0.5	43.7	-4.8	51.5*
O=C(NNC(=O)c1cc(OCC(F)(F)F)ccc1OCC(F)(F)F)c1ccc(Cl)c(Cl)c1	0.9	1	5.1	9.1	-1.6
CCn1c(O)c(C=NC2CCCC2)sc1=S	0.5	0.3	51.2*	0.8	68.8*
COc1cccc(C(c2nnnn2CS(=O)(=O)c2ccc(C)cc2)N2CCN(C)CC2)c1OC (stereo not given)	0.9	1.1	5.0	7.5	-6.7
Cc1nc2ccccc2cc1OCc1ccccc1	0.4	0.7	64.8*	-7.0	26.5
CCOc1ccc2nc(SCc3ccccc3C#N)sc2c1	2.5*	0.5	-146.8	-1.7	50.7*
SMILES	CYP2C9 activ	CYP2C19 activ	CYP2C9 inh	EphB4 ephrin blk	CYP2C19 inhib
O=C(CCSc1nnc(-c2ccncc2)o1)Nc1ccc(Cl)cc1	0.2	0	84.3*	2.6	95.9*
COc1cc2c(C(=O)NCCCN3CC(C)CC(C)C3)cn(CC(C)C)c(=O)c2cc1OC (stereo not given)	0.9	1.1	5.4	-2.7	-7.4
CC(=O)NNc1nc(-c2ccccc2)c2cc(Br)ccc2n1	0.6	0.9	39.1	-9.8	13.6
CC(=O)/C(C(=N)N1CCN(Cc2ccccc2)CC1)=C(\C)O	1.2	1	-17.4	2.8	2.6
COCCSc1ccccc1C(=O)NCC1CCCO1 (stereo not given)	1.1	1	-9.9	2.5	-0.6
Cc1nnc(SCC(=O)c2c(N)n(C)c(=O)n(C)c2=O)n1Cc1ccccc1	1.1	1.1	-13.8	·	-11.7
CCOC(=O)C1CCN(C(=O)CSc2ccccc2)CC1	0.7	0.4	30.7	-9.7	64.0*
O=C(c1cccc(S(=O)(=O)N2CCOCC2)c1)N1CCCc2ccccc21	0.9	0.6	5.4	-4.6	40.0
